Pf growth 96h: inhibits malaria parasite growth, 96 h | P. falciparum luciferase reporter growth, 96 h | Potency, µM (top dose mostly 28.7 µM), for the others: top-dose activity change, negative = inhibition, actives largely listed as inhibitors | 6.9% of 320,000 active; note: potency is the fitted concentration of half-maximal effect; % is set by controls: 0 for no effect and ±100 for the full control effect
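Cell-based qHTS: luciferase-tagged P. falciparum in erythrocytes (2% hematocrit, 0.05% parasitemia final) incubated with compounds for 96 hours, 37 C, 5% CO2; luciferase detection reagent then added and luminescence measured.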
Pf growth 48h: inhibits P. falciparum growth in the first generation, 48 h; Potency, µM (doses to about 28.7 µM), for the others: top-dose activity change, negative = inhibition, usual class: inhibitors; P. falciparum luciferase growth in erythrocytes, 48 h; 5.9% of 310,000 active; note: potency is the fitted concentration of half-maximal effect; % is set by controls: 0 for no effect and ±100 for the full control effect
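Cell-based growth assay: transgenic P. falciparum expressing firefly luciferase, cultured in red cells within RPMI 1640 containing 0.5% w/v Albumax, 24 mM bicarbonate and gentamycin. A drop in luciferase activity indicates inhibition.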
Shiga toxin inh: inhibitors of Shiga toxin in Vero cells; 9.2% of 290,000 active; Vero cells, Shiga toxin protein synthesis inhibition reporter; inhibition, % at 38.7 µM; in the data active = inhibition mostly above about 28%, no sharp cut-off; inactive = mostly below about 43%; note: 0% is about no effect
CHX counter: counter-screen for Shiga toxin inhibitors: cycloheximide protein synthesis inhibition | cell reporter, cycloheximide protein synthesis inhibition counterscreen | max response, % | 12% of 300,000 active; in the data active = max response mostly above about 13%, no sharp cut-off; inactive = mostly below about 14%; note: read at 38.3 µM for the half of the compounds with a filed dose; 0% is about no effect
MARV entry inh: inhibitors of Marburg virus binding or cell entry | Potency, µM (highest dose often 37.8 µM), inactives show at the highest dose activity change, negative = inhibition, hits mostly inhibitors | 1.8% of 300,000 active | Marburg virus pseudotyped entry inhibition, cell reporter; calls by dose curve; tested in HEK293 cells; note: potency is the fitted concentration of half-maximal effect; % is set by controls: 0 for no effect and ±100 for the full control effect
LASV entry inh: Lassa virus entry inhibition. 1.2% of 300,000 active. AID 540256. Potency, µM (doses to about 37.9 µM), for the others: at the highest dose activity change, negative = inhibition, hits mostly inhibitors. Lassa virus pseudotype entry inhibition, cell reporter; calls by dose curve; tested in HEK293 cells; note: potency is the fitted concentration of half-maximal effect; % is set by controls: 0 for no effect and ±100 for the full control effect; nearly all actives have a fitted effect of over 50% in size
Starred values were filed as active, the others as inactive; [ ] = dose if it differs, or a comment. Sampled rows, rich in hits. Any-hit rate of the full collection: about 19%. Unless noted, calls come from the whole dose curve; as a rule, active = well fitted inhibition curve with a large enough effect; inconclusive = small, poorly fitted or top-dose-only effect, or another doubt; inactive = no such curve, though single readings can be large or run the other way.

C=CCSc1nc(N2CCOCC2)c2c(c1C#N)CC(C)(C)N(C)C2 was read as Pf growth 96h inconclusive, Pf growth 48h inconclusive, Shiga toxin inh -12.8 and CHX counter -1.3.
Screening COc1cc(OC)cc(-c2oc(=O)c3cc(OC)c(OC)cc3c2/C=C/c2ccc(F)cc2)c1 returned Pf growth 96h inconclusive and Pf growth 48h 0.0%.
Screening CCN(C(=S)NC(=O)C1CC1)c1ccccc1 returned Pf growth 96h 50.1%, Pf growth 48h 1.2%, Shiga toxin inh -16.1 and CHX counter -3.2.
Cc1cc(-c2nnc3n2CCCCC3)c(C)n1-c1ccccc1 was read as Pf growth 96h inconclusive, Pf growth 48h -24.5%, Shiga toxin inh 91.0*, CHX counter 12.1, MARV entry inh -9.8% and LASV entry inh 10.9%.
C=CC[n+]1c(-c2ccc(C)cc2)csc1Nc1ccc(NC(C)=O)cc1 was read as Pf growth 96h 0.0%, Pf growth 48h inconclusive, Shiga toxin inh -16.8, CHX counter -5.2, MARV entry inh 6.51µM* and LASV entry inh 2.31µM*.
`COc1cc2c(cc1OC)C1O[C@](c3ccsc3)(C2)Oc2c1c(=O)oc1ccc(F)cc21` gave Pf growth 96h inconclusive, Pf growth 48h 1.51µM*, Shiga toxin inh inactive and CHX counter 15.5*.
Screening O=C(O)c1ccc(CSc2nnc(COc3ccccc3)o2)cc1 returned Pf growth 96h 29.7%, Pf growth 48h 11.8%, Shiga toxin inh -15.4, CHX counter -4.8, MARV entry inh -3.3%[46.1 µM] and LASV entry inh -7.9%.
CCCCc1ccc(NC(=O)CC(C)(C)C)cc1 was read as Pf growth 96h inconclusive, Pf growth 48h 58.3%, Shiga toxin inh 164.2*, CHX counter 144.0*, MARV entry inh inconclusive and LASV entry inh -20.5%.
Screening COc1ccc(C2(c3ccc(OC)cc3)NC(=O)N(CC(=O)N(C)c3ccccc3)C2=O)cc1 returned Pf growth 96h -34.4%, Pf growth 48h 32.0%, Shiga toxin inh 72.5*, CHX counter 51.5*, MARV entry inh -24.1%[46.1 µM] and LASV entry inh inconclusive.
Screening Cc1cc(CN(C)C(=O)CCc2nnc(Cc3cccc(C(F)(F)F)c3)o2)on1 returned Pf growth 96h inconclusive, Pf growth 48h 13.2%, Shiga toxin inh 58.1*, CHX counter 33.2*, MARV entry inh 23.5%[46.1 µM] and LASV entry inh -13.8%[46.1 µM].
For O=C(Nc1ccc([N+](=O)[O-])cc1)C(Cc1ccccc1)N1C(=O)c2cccc3cccc(c23)C1=O (stereo not drawn) the results were Pf growth 96h inconclusive, Pf growth 48h 5.22µM*, Shiga toxin inh 2.1, CHX counter -2.5, MARV entry inh -7.9%[46.1 µM] and LASV entry inh inconclusive.
COc1ccccc1CCCNC(=O)C1CCC(=O)N(Cc2ccccc2F)C1 (stereo not drawn) was read as Pf growth 96h inconclusive, Pf growth 48h 13.6%, Shiga toxin inh 99.6* and CHX counter 40.7*.
COc1ccc(C(=O)Nc2nc(-c3cccs3)c(NC(C)=O)s2)cc1 was read as Pf growth 96h 32.9%, Pf growth 48h -13.0%, Shiga toxin inh 38.1, CHX counter -1.8, MARV entry inh -29.9% and LASV entry inh -27.5%.
For O=C(Oc1ccccc1)c1ccc(COC(=O)c2cnccn2)cc1 the results were Pf growth 96h 11.3%, Pf growth 48h 2.5%, Shiga toxin inh 30.2, CHX counter 22.1*, MARV entry inh inconclusive and LASV entry inh 6.2%.
For O=S(=O)(Nc1ccc2ccccc2n1)c1ccccc1Cl the results were Pf growth 96h -11.2%, Pf growth 48h 73.5%, Shiga toxin inh -4.3 and CHX counter -4.7.
For CCc1ccccc1NC(=O)Nc1ccon1 the results were Pf growth 96h 2.6%, Pf growth 48h 63.6%, Shiga toxin inh -6.4 and CHX counter 2.7.
O=C(C1CC1)N1CCc2cc(Br)cc(S(=O)(=O)NCc3ccco3)c21 was read as Pf growth 96h 39.6%, Pf growth 48h -22.4%, Shiga toxin inh 53.2*, CHX counter 28.0*, MARV entry inh inconclusive and LASV entry inh -2.2%.
`Cc1cc(C)c(C)c(S(=O)(=O)NCc2ccc(C(=O)NCC3CCCO3)cc2)c1C` (stereo not drawn) gave Pf growth 96h inconclusive, Pf growth 48h -18.5%, Shiga toxin inh -16.7 and CHX counter -2.3.
`NC(=O)c1ccccc1NC(=O)N1CCOCC1` gave Pf growth 96h inconclusive, Pf growth 48h -10.7%, Shiga toxin inh -5.5, CHX counter -2.3, MARV entry inh 2.8% and LASV entry inh inconclusive.
For Cc1cccc(/C(N)=N/OC(=O)C23CC4CC(CC(C4)C2)C3)c1 the results were Pf growth 96h inconclusive, Pf growth 48h inconclusive, Shiga toxin inh 83.6*, CHX counter 42.4*, MARV entry inh inconclusive and LASV entry inh inconclusive.

Screens (PubChem)
